In the library only some 2.5% were active in any assay of this set; here they are far more common.
Cruzain noTriton = cruzain (T. cruzi) inhibition without detergent; P25779; purified cruzain, Z-FR-AMC fluorescence, no detergent; Potency, µM, most hits filed as inhibitors; 200,000 tested, 2.3% active; AID 1476; note: nearly all actives have a fitted effect of over 40% in size
Target sequence (P25779 123-467 limits assumed): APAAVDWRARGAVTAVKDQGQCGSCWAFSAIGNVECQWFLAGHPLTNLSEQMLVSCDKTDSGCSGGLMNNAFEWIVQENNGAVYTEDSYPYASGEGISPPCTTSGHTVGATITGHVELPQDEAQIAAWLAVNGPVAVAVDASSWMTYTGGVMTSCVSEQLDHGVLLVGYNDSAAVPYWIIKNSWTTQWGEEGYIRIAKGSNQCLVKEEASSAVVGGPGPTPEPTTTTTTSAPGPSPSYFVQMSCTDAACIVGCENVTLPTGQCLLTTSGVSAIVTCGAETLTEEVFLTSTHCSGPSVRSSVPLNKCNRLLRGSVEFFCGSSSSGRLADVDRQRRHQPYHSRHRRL
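Detergent-free condition (0.00005% Triton X-100) in acetate buffer pH 5.5 with DTT. 1.5 nM enzyme and compound were pre-mixed 15 min, then 2 uM Z-FR-AMC substrate added; reaction progress from fluorescence change between first and third reads (60 s).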
Cruzain inh Det = inhibitors of Trypanosoma cruzi cruzain with detergent. purified cruzain, Z-FR-AMC fluorescence, 0.01% Triton. Potency, µM, most hits filed as inhibitors. 200,000 tested, 0.43% active. AID 1478; note: nearly all actives have a fitted effect of over 40% in size
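Detergent-containing run (0.01% Triton X-100) in acetate buffer pH 5.5 with 5 mM DTT: enzyme at 1.5 nM final, 15 min compound preincubation at room temperature, then 2 uM Z-FR-AMC substrate. Activity taken as 60 s fluorescence increase at 360/450 nm.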
Hits are given with their value; 0 = inactive; ? = inconclusive; ! = not active in a repeat. Calls come from the whole dose curve; as a rule, active = well fitted curve in the direction sought with a large enough effect; inconclusive = small, poorly fitted or top-dose-only effect, or another doubt; inactive = no such curve, though single readings can be large; an effect the other way counts as inactive or inconclusive.

SMILES	Cruzain noTriton	Cruzain inh Det
Cc1ccc(/C=C(\NC(=O)c2ccccc2)C(=O)OCc2ccccc2)cc1	?	7.9µM
COc1c(Cl)cc(C(=O)Nc2cccc(-c3nc4ccccc4[nH]3)c2)cc1Cl	?	0
CC(=O)NC(NC(=S)Nc1ccc(N=Nc2ccccc2C)cc1C)C(Cl)(Cl)Cl (stereo unspecified)	7.9µM	0
O=C(Nc1cccc(S(=O)(=O)Nc2ccccc2Cl)c1)c1ccc(Cl)nc1	0	0
Cc1ccc(-c2csc(/C(C#N)=C/Nc3ccccc3SC(F)(F)F)n2)cc1	10µM	0
CCC(=O)OC1CCC2C3CCc4cc(O)ccc4C3CC[C@]12C (stereo partly specified)	0	0
O=S(=O)(c1ccc(-c2nnc(SCc3nnc(-c4ccccc4)o3)o2)cc1)N1CCCC1	?	0
COc1ccc(C2C=C(c3ccc(Cl)cc3)Nc3nc(-c4ccc(Cl)cc4)nn32)cc1 (stereo unspecified)	0	0
COc1ccc(-c2nc(-c3ccccc3)oc2NC(C)C)cc1	0	0
Cc1ccc(S(=O)(=O)N2CCCOC2CNC(=O)C(=O)NCCc2c[nH]c3ccccc23)cc1 (stereo unspecified)	?	0
O=C(CCC(=O)OCC(=O)c1ccc(Cl)cc1)NC1CCCCC1	0	0
COc1cccc(Nc2nc3ccc(C(=O)c4ccccc4)cc3n3c(C)nnc23)c1	0	0
Cc1ccc2c(c1)C(c1ccccc1)N(C(=O)COc1ccc(Cl)cc1Cl)CC(=O)N2 (stereo unspecified)	?	0
CCCOc1ccc(NC(=O)C2CC(=O)N/C(=N/N=C(C)/C=C/c3ccc(N(C)C)cc3)S2)cc1 (stereo unspecified)	25.1µM	0
Cc1ccc(S(=O)(=O)/N=C2/C=C(Sc3ncn[nH]3)C(=O)c3ccccc32)cc1	?	0
Cc1ccc(-n2nnnc2C(Cl)c2nnnn2-c2ccc(C)cc2)cc1	0	0
CS(=O)(=O)Oc1ccccc1/C=C1/N=C(c2ccc(F)cc2)OC1=O	15.8µM	14.1µM
CCC1CN(C(=O)N2CCC(C(=O)NCCc3ccccc3Cl)CC2)c2cc(C)ccc2O1 (stereo unspecified)	0	0
O=C(Nc1ncc(Cc2cccc(C(F)(F)F)c2)s1)c1ccc(-c2cccc([N+](=O)[O-])c2)o1	10µM	0
CCc1ccc(NCc2cc3ccc(OC)cc3n(CC(=O)Nc3ccccc3OC)c2=O)cc1	0	0
CCC(C(=O)Nc1cc(-c2cn3cccnc3n2)ccc1C)c1ccccc1 (stereo unspecified)	?	0
COc1cc(NC(=O)c2ccc(Cl)cc2Cl)ccc1-c1cc2ccccc2oc1=O	20µM	0
CCOC(=O)N/N=C/c1ccc(N2CCOCC2)s1	0	0
CCc1ccc(N2CSC3=C(C#N)C(c4cccs4)CC(=O)N3C2)cc1 (stereo unspecified)	?	0
COc1ccccc1NC(=O)CN1C(=O)CCSc2ccccc21	0	0
SMILES	Cruzain noTriton	Cruzain inh Det
O=C(CSc1nnc(COc2cccc3ccccc23)o1)N1c2ccccc2CCc2ccccc21	12.6µM	0
COc1cc(C(=O)NCc2cn3cccc(C)c3n2)cc(OC)c1OC	0	0
O=C1c2oc3ccccc3c(=O)c2C(c2ccc(Br)cc2)N1c1ccccn1 (stereo unspecified)	0	0
CCOc1ccc2[nH]c(=O)c(CN(Cc3ccco3)C(CC)c3nnnn3Cc3ccccc3)cc2c1 (stereo unspecified)	0	0
COc1ccc(C(=O)c2sc3nc(C)cc(-c4cccs4)c3c2N)cc1OC	?	0
O=C(/C=C/c1ccc(Cl)cc1)NC(=S)Nc1ccc(N2CCOCC2)c(Cl)c1	?	0
COc1ccccc1NC(=O)CSc1ncc2c(n1)-c1cc(Cl)ccc1N(Cc1ccccc1)S2(=O)=O	6.3µM	0
COC(=O)CSc1nc2ccccc2o1	0	0
CCCCNc1c2c(nc3c(-c4ccccc4)c(C)nn13)CCC2	7.9µM	0
O=C(Cc1cccc2ccccc12)Nc1nnc(-c2cccc([N+](=O)[O-])c2)s1	25µM	0
Cc1ccc(C)c(-c2ccc(C(=O)O)o2)c1	0	0
CCCCN1CSC(=S)N(Cc2ccccc2)C1	0	0
CCOC(=O)Nc1ccc(C)cc1C	0	0
CC(Sc1nc2c([nH]c3ccccc32)c(=O)n1-c1ccccc1)c1ccccc1 (stereo unspecified)	7.9µM	0
CCOC(=O)CC1C(=O)NCCN1C(=O)c1cc2c(=O)n3ccccc3nc2s1 (stereo unspecified)	0	22µM
Cc1cc(C)c(S(=O)(=O)NCC(c2ccc(N(C)C)cc2)N2CCc3ccccc32)c(C)c1 (stereo unspecified)	20µM	0
CC(/C=C/c1ccc(N(C)C)cc1)=N/N=C1/NC(=O)CC(C(=O)Nc2ccc(Cl)cc2)S1 (stereo unspecified)	?	0
COc1ccc(-c2cc(-c3cccs3)c(C#N)c(SCC(=O)NCc3ccccc3OC)n2)cc1	?	0
CN(C)S(=O)(=O)c1cccc(-c2nn(-c3ccccc3)cc2/C=C2\SC(=S)NC2=O)c1	0	0
O=C(CCC(=O)OCC(=O)c1ccc([N+](=O)[O-])cc1)NC1CCCCC1	0	0
Cc1ccc(Cl)cc1N1CCN(C(=O)CCCn2c(=O)[nH]c3ccc(Br)cc3c2=O)CC1	0	0
Cc1nn2c(C)c(C(=O)NCC(C)c3ccccc3)cnc2c1-c1ccccc1 (stereo unspecified)	0	0
COc1cc2ccccc2cc1C(=O)Nc1ccc(Cl)c(-c2nc3ccccc3o2)c1	3.16µM	0
COc1ccc(Oc2ncc3nc(-c4cccs4)c(=O)n(Cc4cccs4)c3n2)cc1	7.9µM	0
CC1(C)CC(O)C(C(O)c2cccc([N+](=O)[O-])c2)C(C)(C)N1 (stereo unspecified)	0	0
SMILES	Cruzain noTriton	Cruzain inh Det
Cc1cccc(N=C2NC(=O)/C(=C\c3cccs3)S2)c1	32µM	0
Cc1ccc(N2CCN(S(=O)(=O)c3cc(C(=O)Nc4cc(Cl)cc(Cl)c4)ccc3F)CC2C)cc1 (stereo unspecified)	2.5µM	0
CN1CSC2=C(C#N)C(c3cccc(OCc4ccccc4)c3)CC(=O)N2C1 (stereo unspecified)	0	0
CN1CCN(c2oc(/C=C/c3ccc(F)cc3)nc2C#N)CC1	25µM	25µM
NCC1CCC(N)C(O[C@@H]2C(O)[C@H](O[C@H]3OC(CO)C(O)C(N)C3O)[C@@H](N)C[C@H]2N)O1 (stereo partly specified)	0	0
O=C(C1COc2ccccc2O1)N1CCN(c2nc3c(F)cccc3s2)CC1 (stereo unspecified)	0	0
Cc1cc(NC(=O)CSc2nc3ccccc3s2)no1	32µM	0
NCS(=O)(=O)O	0	0
COc1cccc(Nc2ncc3nc(CCc4ccccc4)c(=O)n(Cc4cccs4)c3n2)c1	4µM	0
COc1ccc(NC(=O)c2nc(S(C)(=O)=O)ncc2N(Cc2ccc(C)cc2)Cc2ccco2)cc1Cl	10µM	0
Cc1c(/C=N/NC(=O)c2ccccc2O)c2ccccn2c1C(=O)c1ccc(F)cc1	25µM	0
COc1c2c(cc3c1C(NC(N)=O)[N+](C)(C)CC3)OCO2 (stereo unspecified)	0	0
O=C(Oc1ccc(NC2=C(Cl)C(=O)c3ccccc3C2=O)cc1)c1ccc([N+](=O)[O-])cc1	12.6µM	0
COc1ccc(C(=O)Nc2ccc(NC(=O)c3cccs3)cc2)cc1OC	0	0
CCOC(=O)COc1cccc2c(=O)n(CC(=O)NCc3ccc4c(c3)OCO4)ccc12	0	0
N#CCCn1c(=O)c(-c2ccc(Cl)cc2)nc2cnc(N3CCNCC3)nc21	0	0
N=c1ccn2c(n1)O[C@H]1[C@@H](OP(=O)(O)O)[C@H](CO)O[C@H]12	0	0
O=C(Cn1nc(N2CCN(c3ccccc3)CC2)ccc1=O)NCc1cccc(Cl)c1	?	0

Assay outcomes from PubChem.
